39 compounds from PubChem BioAssay (NCI) can be followed below.

This is part of a sample that, as a whole, favours compounds with a hit. Of some 79,000 tested, about 15% had one in any assay. Activity calls are given as the source filed them. Cut-off read from the data, not from the text of the source: active = growth inhibition above about 70%; inactive = the rest.

The nature of the assay: NCI Yeast Anticancer Drug Screen. Data for the mlh1 rad18 strain (AID 175). Particulars: S. cerevisiae mlh1 rad18 strain growth inhibition; at 50.0 µM; active compounds read high. The essentials: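 Steps: expose repair-defective yeast to compound; measure growth; express inhibition against vehicle-treated controls.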
As for `CN1CCCCCCCC(=O)C(OC(=O)c2ccc([N+](=O)[O-])cc2)CCCCCCC1` (centres undefined), the growth inhibition was 14.1% (inactive). For `CN(C)Cc1c[nH]c2nc[nH]c(=O)c12`, the growth inhibition is -16.4% (inactive). Take `Cc1ccc2cc(N)ccc2c1`: the growth inhibition was 23.1% (inactive). Then `S=C(NCCS)Nc1ccccc1`, with 13.3% (inactive). Next, `O=C(O)CN(CC(=O)O)CC(=O)O`: 32.1% (inactive).

Take `CC(C)=C1CCC/C1=N\Nc1ccc([N+](=O)[O-])cc1[N+](=O)[O-]`: the growth inhibition was -8.75% (inactive). In the case of `CCCC(=O)NC(NC1CCCCC1)(C(=O)OCC)C(F)(F)F` (centres undefined), the growth inhibition is -45.1% (inactive). Turning to `O=S(=O)(O)c1cc2c3ccccc3ccc2c2ccccc12`, the growth inhibition is 21.8% (inactive). Take `NC(=S)NNc1ccccc1`: the growth inhibition was -5.3% (inactive). Regarding `Cc1cc(N(CCC#N)CCC#N)ccc1/C=C(\NC(=O)/C=C/c1ccccc1)NC(=O)Nc1ccc(Cl)cc1`, the growth inhibition was 29.2% (inactive).

Turning to `O=C(/C(=C\c1ccc(Cl)cc1)c1ccccc1)c1ccccc1`, the growth inhibition was -16.1% (inactive).

In the case of `COCCOCc1nc(C#N)c(N)o1`, the growth inhibition is -66.2% (inactive).

On to `C/C(=N\NC(=O)c1ccncc1)c1cccc(Br)c1`, for which the growth inhibition was 11.8% (inactive). Then `c1ccc(CNC2CC3CCC2C3)cc1` (centres undefined), with -1.3% (inactive); and `CCOC(=O)C1C=NC([N+](=O)[O-])=C1Br` (centres undefined), with 9.15% (inactive); and `Clc1ccc(Nc2ncco2)cc1Cl`, with 16.8% (inactive).

As to `O=[N+]([O-])c1nccn1CCC[n+]1ccc2ccccc2c1`, the growth inhibition is -17% (inactive). As for `CCCCCCCCCCCCCCCc1c(NC(C)(CC)[P+](=O)O)c(=O)n(C)n1C` (centres undefined), the growth inhibition was -18.8% (inactive). Consider `C=CCCCCCCCCCCCCCCC`, for which the growth inhibition is -35% (inactive). Then `CCOc1cc2c(cc1Cc1ccc3c(c1)OCO3)OCO2`, with 1.3% (inactive); and `Cc1ccc(S(=O)(=O)C2(NC(=O)C3CC3)CC2)cc1`, with -5.7% (inactive); and `CCCCCCCCCC(O)CCCC(O)C(O)CCCCCCC(=O)O` (centres undefined), with 37.6% (inactive). Next, `Cc1ccc2[nH]c(=S)[nH]c(=S)c2c1`: 36% (inactive). Regarding `CC(C)(Cl)C1CCC(CC(Cl)(Cl)Cl)CC1` (centres undefined), the growth inhibition was 9.75% (inactive). As for `Cc1ccc(NC(=O)c2ccc(C)c(N)c2)c(C)c1`, the growth inhibition is -5.7% (inactive). With `O=C(C[n+]1ccccc1-c1ccccn1)c1ccc(-c2ccccc2)cc1`, the growth inhibition was 34.6% (inactive). In the case of `NCc1ccccc1[N+](=O)[O-]`, the growth inhibition was 12% (inactive). Regarding `CCOC(=O)C1Cc2ccccc2OC1=O` (centres undefined), the growth inhibition is 3.85% (inactive). For `O/N=C1\CC2(N3CCOCC3)CCC1(c1ccccc1)CC2`, the growth inhibition was 11.9% (inactive).

In the case of `O=[N+]([O-])c1ccc(Cl)c(C=NC23CC4CC(CC(C4)C2)C3)c1`, the growth inhibition is -8.9% (inactive). Then `O=c1[nH]cnc2c1ncn2C1CCC(CO)O1` (centres undefined), with -8.85% (inactive). As to `O=C(/C=C/c1ccccc1)CC(=O)c1ccccc1.O=C(/C=C/c1ccccc1)CC(=O)c1ccccc1.[Cu]`, the growth inhibition is -15.9% (inactive). As for `COc1cc(Cl)ccc1NC(=O)Oc1ccc(-c2ccccc2)cc1Cl`, the growth inhibition was 99.4% (active). As for `S=c1sc2c(Cl)ncnc2n1-c1ccccc1`, the growth inhibition is 5.6% (inactive). Next, `CCCOC(=O)C(OC(=O)c1ccccc1)C(OC(=O)c1ccccc1)C(=O)OCCC` (centres undefined): -3.7% (inactive).

On to `O=C(O)C(CO)N=Cc1nc(-c2ccccc2)oc1O` (centres undefined), for which the growth inhibition is -11.8% (inactive). For `CC(C)[C@@H]1CC[C@@H](C)C[C@H]1N`, the growth inhibition is -11.2% (inactive). Take `CCOC(=O)Cn1c(C(F)(F)F)nc2nc(Cl)c(Cl)nc21`: the growth inhibition was -17.1% (inactive). Next, `COc1ccccc1NC(=O)C1=C(C)NC(C)=C(C(=O)Nc2ccccc2OC)C1c1ccccc1Cl`: 23.4% (inactive).
